# Screens: PubChem BioAssay, National Center for Advancing Translational Sciences (NCATS)
# BAZ2B inh: blocks human BAZ2B. 360,000 compounds, 4.4% hits. Potency, µM (doses to about 114 µM), for the others: top-dose activity change, negative = inhibition, hits mostly inhibitors. AlphaScreen BAZ2B-H3K14Ac peptide displacement. Q9UIF8. AID 504333; note: % is set by controls: 0 for no effect and ±100 for the full control effect; nearly all actives have a fitted effect of over 60% in size
#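 BAZ2B 50 nM plus b-H3(5-23)K14Ac 50 nM, PBS pH 7.4/0.01% Tween-20, 30 min RT; compound added (max 110 uM), 30 min RT; streptavidin donor/Ni-chelate acceptor beads 10 ug/mL final, 20 min dark; AlphaScreen read.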
# G9a inh: inhibitors of human histone lysine methyltransferase G9a; G9a H3K9 monomethylation, AlphaScreen, 2 h; 350,000 compounds, 8.8% hits; AID 504332; Q96KQ7; Potency, µM (titrated, usually from 102 µM), without a hit: at the highest dose activity, negative = inhibition, hits mostly inhibitors; note: % is set by controls: 0 for no effect and ±100 for the full control effect; nearly all actives have a fitted effect of over 75% in size
#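 Step 1: enzyme (final 20 nM) with compound, 15 min RT. Step 2: substrate peptide 500 nM and SAM 20 uM, 2 h RT. Step 3: anti-H3K9me1 antibody and AlphaScreen beads, 10 min, then plate read.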
# VDR inhibitor: blocks the human vitamin D receptor; P11473; VDR-SRC2-3 peptide fluorescence polarization, 2 h; Potency, µM, inactives show max response, negative = inhibition, actives largely listed as inhibitors; 400,000 compounds, 0.93% hits; note: % is set by controls: 0 for no effect and ±100 for the full control effect
#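 Inhibition of the VDR/SRC2-3 peptide interaction is quantified by fluorescence polarization. Compounds (23 nl, pintool) incubate with the reagents for 2 hours at ambient room temperature.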
# JMJD2A Tudor: blocks the human JMJD2A Tudor domain; O75164; AlphaScreen JMJD2A-Tudor / H3K4me3 peptide binding; Potency, µM (series often up to 114 µM), for inactives: top-dose activity change, negative = inhibition, hits mostly inhibitors; 390,000 compounds, 4.4% hits; AID 504339; note: % is set by controls: 0 for no effect and ±100 for the full control effect; nearly all actives have a fitted effect of over 50% in size
# Target sequence (O75164 whole entry, looked up, the tested form may be a part): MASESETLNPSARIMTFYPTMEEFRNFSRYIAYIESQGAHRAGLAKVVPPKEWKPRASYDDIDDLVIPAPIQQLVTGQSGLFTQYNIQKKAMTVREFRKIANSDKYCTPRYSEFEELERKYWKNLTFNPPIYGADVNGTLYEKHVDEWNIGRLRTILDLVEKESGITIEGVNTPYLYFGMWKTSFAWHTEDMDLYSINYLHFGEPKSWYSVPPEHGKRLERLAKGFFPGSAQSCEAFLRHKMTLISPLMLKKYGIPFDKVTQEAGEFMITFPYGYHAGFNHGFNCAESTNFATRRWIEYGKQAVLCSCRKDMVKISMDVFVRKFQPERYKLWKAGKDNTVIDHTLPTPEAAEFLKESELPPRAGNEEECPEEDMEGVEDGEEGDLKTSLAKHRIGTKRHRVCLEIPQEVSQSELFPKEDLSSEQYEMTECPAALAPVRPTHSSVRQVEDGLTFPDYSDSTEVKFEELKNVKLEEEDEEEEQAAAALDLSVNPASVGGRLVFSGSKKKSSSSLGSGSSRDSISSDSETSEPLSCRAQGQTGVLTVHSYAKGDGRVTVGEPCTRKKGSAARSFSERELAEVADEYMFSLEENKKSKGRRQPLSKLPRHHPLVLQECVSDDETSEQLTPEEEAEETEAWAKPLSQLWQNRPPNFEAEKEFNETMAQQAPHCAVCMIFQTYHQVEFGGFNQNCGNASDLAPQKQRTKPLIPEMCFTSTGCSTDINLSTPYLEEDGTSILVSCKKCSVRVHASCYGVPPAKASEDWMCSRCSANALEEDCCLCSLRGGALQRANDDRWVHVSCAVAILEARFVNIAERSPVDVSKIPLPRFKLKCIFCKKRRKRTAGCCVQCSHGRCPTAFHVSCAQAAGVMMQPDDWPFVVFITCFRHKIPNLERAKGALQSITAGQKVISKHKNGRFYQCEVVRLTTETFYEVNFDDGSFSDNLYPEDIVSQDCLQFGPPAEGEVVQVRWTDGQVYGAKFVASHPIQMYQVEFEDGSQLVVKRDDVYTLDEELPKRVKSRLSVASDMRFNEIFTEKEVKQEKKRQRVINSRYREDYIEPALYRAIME
# PLK1 PBD inh: blocks phosphopeptide binding to human PLK1 polo-box domain; P53350; Plk1 PBD binding of FITC phosphopeptide, fluorescence polarization; Potency, µM, without a hit: max response, negative = inhibition, usual class: inhibitors; 360,000 compounds, 2.8% hits; note: series mostly up to about 57 µM; % is set by controls: 0 for no effect and ±100 for the full control effect; nearly all actives have a fitted effect of over 65% in size
# HP1b binding inh: HP1-beta chromodomain-methylated histone interaction inhibition | 390,000 compounds, 0.56% hits | Potency, µM (series often up to 114 µM), inactives show at the top dose activity change, negative = inhibition, most hits filed as inhibitors | AlphaScreen HP1-beta / biotin-H3K9me3 peptide binding | P83916; note: nearly all actives have a fitted effect of over 70% in size
#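 AlphaScreen: HP1-beta (50 nM) preformed 30 min with biotin-H3(1-18)K9me3 peptide (50 nM) in PBS pH 7.4, 0.01% Tween-20. Compound added for 30 min at RT, then streptavidin donor/nickel chelate acceptor beads (10 ug/mL) for 30 min.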
# Starred values were filed as active, the others as inactive; ? = inconclusive; / = no result shown; ! = not active in a repeat; [ ] = dose if it differs, or a comment. Sampled rows, rich in hits. Any-hit rate of the full collection: about 11%. Calls come from the whole dose curve; as a rule, active = well fitted curve in the direction sought with a large enough effect; inconclusive = small, poorly fitted or top-dose-only effect, or another doubt; inactive = no such curve, though single readings can be large; an effect the other way counts as inactive or inconclusive. Potency is the fitted concentration of half-maximal effect.
SMILES,BAZ2B inh,G9a inh,VDR inhibitor,JMJD2A Tudor,PLK1 PBD inh,HP1b binding inh
CCN(CC)CCNC(=O)c1cc2ccccc2nc1Cl,79µM*,?,6%,35µM*,1%,-10%
COc1ccc(N(CC(=O)NC2CC3CCC2C3)S(=O)(=O)c2ccc(C)c([N+](=O)[O-])c2)cc1 (configuration not stated),-19%,-19%,-10%,-27%,-7%,-14%
CC(=O)c1c(C)oc2c1C(=O)c1ccccc1C2=O,0%,-13%,-22%,-21%,-21%,-3%
COCC(C)n1c(C)cc(C(=O)COC(=O)c2c(C)nn(-c3ccccc3)c2C)c1C (configuration not stated),?,50µM*,-6%,?,0%,?
CN1CCN(Cc2nc(N)nc(Nc3ccc4c(c3)OCCO4)n2)CC1,50µM*,-29%,3%,?,0%,14%
CC(C)NC(=O)N1CCC2(CC1)CCN(S(C)(=O)=O)CC2,/,2%[12.7 µM],-1%,/,/,/
Nc1ccc(N2CCCCC2)cc1N1CCCCC1,35µM*,2.5µM*,-4%,28µM*,-8%,?
Cc1ccccc1OCCC(=O)Nc1ccccc1C(=O)N1CCCCC1,11%,21%[12.7 µM],-25%,-9%,0%,14%
FC(F)(F)c1ccc(C2Nc3cccc4cccc(c34)N2)cc1,40µM*,35µM*,-19%,?,-28%,-18%
Cc1ccccc1OCC(O)CN1CCN(CCN2C(=O)c3cccc4cccc(c34)C2=O)CC1 (configuration not stated),?,79µM*,8%,?,-9%,-24%
Clc1cccc(CSc2nc3ccncc3[nH]2)c1,2%,?,1%,-7%,-18%,39%
Cn1ncc(C(=O)N2CCN(c3ccccc3)CC2)c1C1CCN(C(=O)OC(C)(C)C)CC1,3%[57.1 µM],0%[59 µM],4%,-16%,/,5%
COc1ccc(/C(=C/Nc2cccc(Br)c2)C(C)=O)cc1OC,?,?,4%,-20%[11.4 µM],27µM*,?
COc1ccc(N2CCN(CC(=O)NC(=O)NC(C)(C)C)CC2)cc1,-13%,79µM*,5%,-6%,5%,15%
COc1ccc(CCNC(=O)c2ccc3c(c2)N(Cc2ccc(F)cc2)CCS3)cc1OC,-30%,?,?,?,30µM*,-31%[57 µM]
CCOC(=O)C1=C(O)/C(=C/c2ccc(OCC(=O)O)c(OCC)c2)SC1=Nc1ccc(C)cc1,-28%,45µM*,?,-31%,-17%,24%
CN(C)c1ccc(C(C(=O)NCC2CCCO2)N(C(=O)c2snc(C(N)=O)c2N)c2ccccc2)cc1 (configuration not stated),-1%,-10%,-5%,-6%,-3%,28%
COCCN(C(=O)CSc1nnc(-c2ccccc2C)n1C)c1c(N)n(Cc2ccccc2)c(=O)[nH]c1=O,-12%,8.9µM*,-3%,-18%,-7%,1%
Cn1nc(-c2ccccc2)c(C(=O)Nc2ccc(Cl)cc2)c1Cl,-29%,12%,3%,-9%,-6%,17%
COc1ccccc1CNC(=O)c1nnn(CC(=O)Nc2c(C)cccc2C)c1N,6%[57.1 µM],-6%[59 µM],-5%,-6%,/,20%
CC1(C)CC2CC(C)(CN2Cc2c(O)ccc3ccccc23)C1 (configuration not stated),-9%,10µM*,-11%,-27%,?,16%
COc1ccccc1C(=O)OCc1cc(=O)n2nc(C3CC3)sc2n1,1%,13%[59 µM],6%,2%,/,51%
Cn1c(O)c(N=NC(=N)N)c2ccccc21,-6%,/,31%,-3%,1%,18%
CCO/C(C)=C1\N=C(c2ccc(Cl)cc2)OC1=O,-6%[57.1 µM],45µM*,-7%,-19%,?,34%
COc1cnc(-c2ccccn2)nc1NC(C)C,3.2µM*,56µM*,-11%,22µM*,-8%,16%
SMILES,BAZ2B inh,G9a inh,VDR inhibitor,JMJD2A Tudor,PLK1 PBD inh,HP1b binding inh
CCc1ccc(N2CC(C(=O)Nc3ccc(S(=O)(=O)N4CCOCC4)cc3)CC2=O)cc1 (configuration not stated),-11%,50µM*,-2%,-10%,0%,9%
Cc1c(Cl)cccc1NC(=O)Cn1c(CCC(=O)O)ccc1-c1ccc(Cl)cc1,56µM*,?,-28%,35µM*,?,?
COc1cccc(C2NC(=O)NC(O)(C(F)(F)F)C2C(=O)c2cccnc2)c1OC (configuration not stated),18%,50µM*,13%,-23%,-9%,20%
Cc1n(Cc2ccccc2)c2cc([N+](=O)[O-])ccc2[n+]1Cc1ccccc1,13%,/,-16%,0%,2%,39%
COc1ccc(CCNC(=O)CCc2c(C)c3ccc(O)c(C)c3oc2=O)cc1,-1%,25%[59 µM],4%,-8%,/,79%
CN1CCC(OC(=O)c2cccc(Cl)c2)CC1,-2%,-38%,-5%,-12%,-11%,32%
Cc1nn(-c2ccccc2)c(Cl)c1C1C(C#N)=C(N)Oc2c1c(C)nn2-c1ccccc1 (configuration not stated),?,/,-11%,?,-27%,-5%
CCN(CC)S(=O)(=O)c1ccc(NN=C2CCN(C)CC2)c([N+](=O)[O-])c1,/,35µM*,0%,?,0%,?
CCOC(=O)c1[nH]c(C)c(C(=O)N2CCc3c([nH]c4ccccc34)C2c2ccccn2)c1C (configuration not stated),50µM*,8%[0.501 µM],-7%,?,-3%,-24%
COc1ccccc1N1CCN(C(=O)c2nc(SC)ncc2Cl)CC1,-13%,-2%[59 µM],2%,-8%,/,32%
COc1ccc(OC)c(NS(=O)(=O)c2ccc(-c3cc(C)no3)s2)c1,?,-9%[59 µM],9%,-28%,/,-11%
CCOC(=O)N1CCN(C(=O)C2CCN(CC3CCCCC3)CC2)CC1,-26%,35µM*,-7%,8.9µM*,10%,-14%
CNCc1ccccc1Sc1cc(O)ccc1O,35µM*,1µM*,35µM*,18µM*,5.3µM*,10µM*
CCCCNC(=O)C1(C)CCCCN1C(=O)c1ccc2c(c1)C(C)(C)CCC2(C)C (configuration not stated),/,/,/,/,-5%,/
